# Structures can show the parent of a compound that is named as a salt.
# System: HL-1
# Assay: relative cell viability (CellTiter-Glo) vs DMSO control (% of DMSO control); higher = more viable cells
# Conditions: oxygen condition: normoxia 72 h; 5000 nM
# Method in brief: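 Viability of HL-1 mouse atrial cardiomyocytes was assessed by CellTiter-Glo luminescence and normalised to vehicle-treated control cells. Cells were plated in 384-well plates at 1000 cells per well with compounds at 40, 200, 1000 or 5000 nM in 0.01% DMSO, and one day later were placed at 1% O2 for 48 h, then reoxygenated for 24 h, or kept in normoxia for the same duration.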
row,Structure (SMILES),relative cell viability
1,Cc1onc(-c2ccccc2)c1C(=O)N[C@@H]1C(=O)N2[C@@H]1SC(C)(C)[C@@H]2C(=O)O [Oxacillin sodium monohydrate],109
2,O=C(CCCCCCC(=O)Nc1ccccc1)NO [Vorinostat],14.6
3,CC1CCc2c(N3CCC(O)CC3)c(F)cc3c(=O)c(C(=O)O)cn1c23 (centres undefined) [Nadifloxacin],107
4,CCN(CCCc1ccccc1)CCCc1ccccc1 [Alverine Citrate],113
5,CC(=O)O[C@H]1C[C@@H]2CC[C@@H]3[C@H](CC[C@@]4(C)[C@H]3C[C@H]([N+]3(C)CCCCC3)[C@@H]4OC(C)=O)[C@@]2(C)C[C@@H]1N1CCCCC1 [Vecuronium Bromide],124
6,CNCCC(Oc1ccc(C(F)(F)F)cc1)c1ccccc1 (centres undefined) [Fluoxetine  HCl],114
7,CCCNC(C)C(=O)Nc1ccccc1C (centres undefined) [Prilocaine],97.4
8,Cc1c(N(C)C)c(=O)n(-c2ccccc2)n1C [Amidopyrine],118
9,CCCCN1CCCCC1C(=O)Nc1c(C)cccc1C (centres undefined) [Bupivacaine hydrochloride],102
10,O=C1c2c(O)ccc(O)c2C(=O)c2c(NCCNCCO)ccc(NCCNCCO)c21 [Mitoxantrone Hydrochloride],3.38
11,CO[C@H]1C[C@@H]2CC[C@@H](C)[C@@](O)(O2)C(=O)C(=O)N2CCCC[C@H]2C(=O)O[C@H]([C@H](C)C[C@@H]2CC[C@@H](OC(=O)C(C)(CO)CO)[C@H](OC)C2)CC(=O)[C@H](C)/C=C(\C)[C@@H](O)[C@@H](OC)C(=O)[C@H](C)C[C@H](C)/C=C/C=C/C=C/1C [Temsirolimus],44
12,C[C@@H]1C[C@H]2[C@@H]3C[C@H](F)C4=CC(=O)C=C[C@]4(C)[C@@]3(F)[C@@H](O)C[C@]2(C)[C@@]1(O)C(=O)CO [Flumethasone],108
13,C#C[C@]1(OC(C)=O)CC[C@H]2[C@@H]3CCC4=C[C@@H](OC(C)=O)CC[C@@H]4[C@H]3CC[C@@]21C [Ethynodiol diacetate],116
14,CS(=O)(=O)c1ccc(C2=C(c3ccccc3)C(=O)OC2)cc1 [Rofecoxib],109
15,NS(=O)(=O)c1cc2c(cc1Cl)N=C(CSCc1ccccc1)NS2(=O)=O [Benzthiazide],105
16,CC[C@H]1OC(=O)[C@H](C)[C@@H](O[C@H]2C[C@@](C)(OC)[C@@H](O)[C@H](C)O2)[C@H](C)[C@@H](O[C@@H]2O[C@H](C)C[C@H](N(C)C)[C@H]2O)[C@](C)(O)C[C@@H](C)/C(=N\OCOCCOC)[C@H](C)[C@@H](O)[C@]1(C)O [Roxithromycin],112
17,CC1=C(/C=C/C(C)=C/C=C/C(C)=C/C(=O)O)C(C)(C)CCC1 [Tretinoin],121
18,CCOC(=O)OC(C)OC1=C(C(=O)Nc2ccccn2)N(C)S(=O)(=O)c2ccccc21 (centres undefined) [Ampiroxicam],120
19,CC(O)(P(=O)(O)O)P(=O)(O)O [Etidronate],105
20,COC(=O)[C@H](c1ccccc1Cl)N1CCc2sccc2C1 [Clopidogrel],119

row,Structure (SMILES),relative cell viability
1,C[C@H](CCC(=O)O)[C@H]1CC[C@H]2[C@@H]3[C@@H](O)C[C@@H]4C[C@H](O)CC[C@]4(C)[C@H]3CC[C@]12C [Ursodiol],108
2,C[C@@H](O[C@H]1OCCN(Cc2nn(P(=O)(O)O)c(=O)[nH]2)[C@H]1c1ccc(F)cc1)c1cc(C(F)(F)F)cc(C(F)(F)F)c1 [Fosaprepitant dimeglumine],105
3,CC(=O)Oc1ccc(C(c2ccc(OC(C)=O)cc2)c2ccccn2)cc1 [Bisacodyl],101
4,Cc1cc(N)c2ccccc2[n+]1CCCCCCCCCC[n+]1c(C)cc(N)c2ccccc21 [Dequalinium chloride],101
5,CC1CNc2c(cccc2S(=O)(=O)N[C@@H](CCCNC(=N)N)C(=O)N2CC[C@@H](C)C[C@@H]2C(=O)O)C1 (some centres undefined) [Argatroban],106
6,CCCCNc1cc(C(=O)O)cc(S(N)(=O)=O)c1Oc1ccccc1 [Bumetanide],118
7,CCCCC(=O)O[C@H]1CC[C@H]2[C@@H]3CCc4cc(O)ccc4[C@H]3CC[C@]12C [Estradiol valerate],118
8,C[C@@](Cc1ccc(O)c(O)c1)(NN)C(=O)O [Carbidopa],110
9,O=c1[nH]cc(F)c(=O)[nH]1 [Adrucil],15.4
10,COc1ccccc1N1CCN(CC(O)COc2cccc3ccccc23)CC1 (centres undefined) [Naftopidil],103
11,OC(CCN1CCCC1)(c1ccccc1)C1CCCCC1 (centres undefined) [Procyclidine HCl],30.6
12,COc1ccc2cc1Oc1ccc(cc1)C[C@H]1c3c(cc4c(c3Oc3cc5c(cc3OC)CCN(C)[C@@H]5C2)OCO4)CCN1C [Cepharanthine],11.3
13,C=C1CC[C@H](O)C/C1=C/C=C1\CCC[C@]2(C)[C@@H]([C@H](C)/C=C/[C@H](C)C(C)C)CC[C@@H]12 [Vitamin D2],110
14,COc1cccc2c1C(=O)c1c(O)c3c(c(O)c1C2=O)C[C@@](O)(C(=O)CO)C[C@@H]3O[C@H]1C[C@H](N)[C@H](O)[C@H](C)O1 [Doxorubicin],13.7
15,CCOC(=O)c1c(C)n(C)c2ccc(O)cc12 [Mecarbinate],110
16,O=C(c1ccc(OCCN2CCCCC2)cc1)c1c(-c2ccc(O)cc2)sc2cc(O)ccc12 [Evista],68.7
17,CC(=O)O[C@H]1CC[C@@]2(C)C(=CC[C@@H]3[C@@H]2CC[C@]2(C)C(c4cccnc4)=CC[C@@H]32)C1 [Abiraterone Acetate],115
18,CN(Cc1cc(Br)cc(Br)c1N)C1CCCCC1 [Bromhexine HCl],108
19,C#CCN[C@@H]1CCc2ccccc21 [Rasagiline mesylate],108

# Reference: the supplement of paper PMC8371130
